Laboratory results as given in PubChem BioAssay (NCI).
The panel holds about 79,000 compounds, 15% with a hit somewhere; the sample as a whole holds those more often. Activity calls are given as the source filed them. No stated cut-off is given here; in the data, active means growth inhibition above about 70%; inactive means the rest.

Legend:
[1] = NCI Yeast Anticancer Drug Screen. Data for the rad52 strain (AID 147);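 further: 0% = growth of vehicle-treated control cultures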; settings: S. cerevisiae rad52 mutant growth inhibition, stronger effect = higher value
In short: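 Compounds are applied to a genetically defined yeast strain lacking normal DNA damage repair, and inhibition of growth is expressed relative to cultures given vehicle only.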

[2] = NCI Yeast Anticancer Drug Screen. Data for the wt1 strain (AID 149);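 further: 0% = growth of vehicle-treated wt1 cultures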; settings: S. cerevisiae wt1 strain (SPY 50644) growth inhibition, stronger effect = higher value
In short: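 wt1 strain grown with compound or vehicle; inhibition taken from the growth difference.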

[3] = NCI Yeast Anticancer Drug Screen. Data for the rad50EPP+ strain (AID 151);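 further: 0% = growth of vehicle-treated control cultures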; settings: S. cerevisiae rad50 mutant strain, stronger effect = higher value
In short: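 Compounds were applied to the rad50EPP+ yeast strain, which bears a defined DNA repair alteration, and growth inhibition was determined relative to vehicle-treated cultures.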

[4] = NCI Yeast Anticancer Drug Screen. Data for the mgt1 strain (AID 153); settings: S. cerevisiae mgt1 mutant growth inhibition, stronger effect = higher value
In short: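 Strain: mgt1 yeast, one of a set carrying defined DNA damage repair or cell cycle control alterations. Compound-treated growth compared with vehicle.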

[5] = NCI Yeast Anticancer Drug Screen. Data for the rad50 strain (AID 155);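 further: 0% = growth of vehicle-only cultures of the same strain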; settings: S. cerevisiae rad50 strain growth inhibition, stronger effect = higher value
In short: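 DNA repair mutant yeast, compound exposure, growth read-out; inhibition is taken relative to vehicle.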

[6] = NCI Yeast Anticancer Drug Screen. Data for the mec2-1 strain (AID 157); settings: S. cerevisiae mec2-1 strain, stronger effect = higher value
In short: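 Strain: mec2-1 (DNA repair/cell cycle alteration). Compound exposure, then growth measured; inhibition expressed relative to vehicle.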

[7] = NCI Yeast Anticancer Drug Screen. Data for the rad14 strain (AID 159);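 further: 0% = growth of vehicle-treated control cultures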; settings: S. cerevisiae rad14 strain growth inhibition, stronger effect = higher value
In short: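 DNA repair-defective yeast, compound-exposed; % growth inhibition derived by comparison with vehicle-treated controls.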

[8] = NCI Yeast Anticancer Drug Screen. Data for the sgs1 mgt1 strain (AID 161);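 further: 0% = growth of cultures given vehicle only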; settings: S. cerevisiae sgs1 mgt1 strain, stronger effect = higher value
In short: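 Genetically altered yeast, compound exposure, growth inhibition relative to vehicle.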

[9] = NCI Yeast Anticancer Drug Screen. Data for the CLN2oe strain (AID 163);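 further: 0% = growth of vehicle-only control cultures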; settings: S. cerevisiae CLN2oe strain, stronger effect = higher value
In short: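 Growth of a genetically modified yeast strain is measured after compound exposure and compared with cultures given vehicle alone.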

[10] = NCI Yeast Anticancer Drug Screen. Data for the cln2 rad14 strain (AID 165);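 further: 0% = growth equal to vehicle treated cultures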; settings: S. cerevisiae cln2 rad14 strain, stronger effect = higher value
In short: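 Compounds are applied to the cln2 rad14 yeast strain, and growth is then compared with that of vehicle-treated cultures to give inhibition.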

[11] = NCI Yeast Anticancer Drug Screen. Data for the bub3 strain (AID 167); settings: S. cerevisiae bub3 mutant strain, stronger effect = higher value
In short: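 In this screen, a yeast mutant lacking normal mitotic checkpoint function is challenged with compound. Relative growth versus vehicle gives the inhibition value.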

[12] = NCI Yeast Anticancer Drug Screen. Data for the wt2 strain (AID 169);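 further: 0% = growth of vehicle-treated yeast cultures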; settings: S. cerevisiae wt2 strain growth inhibition, stronger effect = higher value
In short: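 This strain belongs to a panel of yeast strains with defined genetic alterations in DNA damage repair or cell cycle control. Compounds are applied, and growth inhibition is measured against vehicle-treated cultures.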

[13] = NCI Yeast Anticancer Drug Screen. Data for the mlh1 strain (AID 171);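 further: 0% = growth of vehicle-treated control cultures of the same strain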; settings: S. cerevisiae mlh1 strain growth inhibition, stronger effect = higher value
In short: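 Growth of the mutant yeast strain after compound exposure, expressed as inhibition relative to vehicle-only controls.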

[14] = NCI Yeast Anticancer Drug Screen. Data for the sgs1 strain (AID 173);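 further: 0% = growth of vehicle-only control cultures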; settings: S. cerevisiae sgs1 mutant, stronger effect = higher value
In short: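 Growth of a yeast strain bearing a defined genetic alteration is measured after compound treatment. Inhibition is expressed relative to vehicle-only controls.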

[15] = NCI Yeast Anticancer Drug Screen. Data for the mlh1 rad18 strain (AID 175); settings: S. cerevisiae mlh1 rad18 strain growth inhibition, stronger effect = higher value
In short: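 Read-out is yeast growth inhibition, calculated against vehicle-only controls. The compound was applied to a strain engineered with DNA damage repair alterations.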

[16] = NCI Yeast Anticancer Drug Screen. Data for the rad18 strain (AID 177); settings: S. cerevisiae rad18 mutant growth inhibition, stronger effect = higher value
In short: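 Growth of the mutant yeast strain after compound exposure, normalised to vehicle-only cultures.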

[17] = at 5.0 µM (retest, dose inferred, filed as 0.5)
[18] = at 50.0 µM (retest, dose inferred, filed as 5.0)

Measured: growth inhibition

CCC(C)OC(=O)Nc1ccc(C)c(NC(=O)OC(C)CC)c1 (stereo not drawn)
inactive: [1]; at 1.2 µM -1% | [1]; at 3.7 µM -1% | [1]; at 11.0 µM 3% | [1]; at 33.0 µM 9% | [2]; at 1.2 µM -3% | [2]; at 3.7 µM 0% | [2]; at 11.0 µM -5% | [2]; at 33.0 µM 2% | [3]; at 1.2 µM -2% | [3]; at 3.7 µM -5% | [3]; at 11.0 µM -1% | [3]; at 33.0 µM 11% | [4]; at 1.2 µM -2% | [4]; at 3.7 µM -2% | [4]; at 11.0 µM -1% | [4]; at 33.0 µM 1% | [5]; at 1.2 µM 1% | [5]; at 3.7 µM 1% | [5]; [17] 4% | [5]; at 11.0 µM 2% | [5]; at 33.0 µM 9% | [5]; at 50.0 µM 54% | [6]; at 1.2 µM -2% | [6]; at 3.7 µM 0% | [6]; [17] -11% | [6]; at 11.0 µM -2% | [6]; at 33.0 µM 2% | [6]; [18] 18% | [7]; at 1.2 µM 0% | [7]; at 3.7 µM 2% | [7]; at 11.0 µM 1% | [7]; at 33.0 µM 6% | [8]; [17] 1% | [9]; at 1.2 µM 3% | [9]; at 3.7 µM 2% | [9]; at 11.0 µM 7% | [9]; at 33.0 µM 22% | [10]; [17] -4% | [11]; at 1.2 µM -3% | [11]; at 3.7 µM -2% | [11]; [17] 2% | [11]; at 11.0 µM -3% | [11]; at 33.0 µM 4% | [12]; at 1.2 µM 0% | [12]; at 3.7 µM 1% | [12]; at 11.0 µM -2% | [12]; at 33.0 µM 6% | [13]; at 1.2 µM -1% | [13]; at 3.7 µM -3% | [13]; at 11.0 µM -5% | [13]; at 33.0 µM 2% | [14]; at 1.2 µM -5% | [14]; at 3.7 µM -5% | [14]; at 11.0 µM -5% | [14]; at 33.0 µM 9% | [15]; [17] 12% | [16]; at 1.2 µM -4% | [16]; at 3.7 µM -5% | [16]; at 11.0 µM -8% | [16]; at 33.0 µM 6%
active: [1]; at 100.0 µM 96% | [2]; at 100.0 µM 73% | [3]; at 100.0 µM 74% | [4]; at 100.0 µM 96% | [5]; [18] 76% | [5]; at 100.0 µM 96% | [6]; at 50.0 µM 76% | [6]; at 100.0 µM 90% | [7]; at 100.0 µM 94% | [8]; [18] 85% | [8]; at 50.0 µM 79.4% | [9]; at 100.0 µM 95% | [10]; [18] 74% | [10]; at 50.0 µM 80% | [11]; [18] 83% | [11]; at 50.0 µM 75% | [11]; at 100.0 µM 94% | [12]; at 100.0 µM 96% | [13]; at 100.0 µM 96% | [14]; at 100.0 µM 96% | [15]; [18] 89% | [15]; at 50.0 µM 79.5% | [16]; at 100.0 µM 96%
